Results reported in PubChem BioAssay (EPA / NIEHS).
The source holds several records for some structures; these can differ, active in one and inactive in another. Active and inactive are the calls of the source. The calls were made as follows: active = hit-call score of the fitted dose curve at least 0.9, where 1 is the maximum; inactive = score below 0.9.

Legend:
[1] = BSK_3C_TissueFactor: BioMAP Diversity Plus: 3C Assay for Tissue Factor Biomarker Activity (AID 2282997); conditions: BioMAP 3C HUVEC, tissue factor biomarker readout; actives raise or lower the signal
Procedure, shortened: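 Values derive from bidirectional curve fitting against DMSO of Tissue Factor ELISA signals, taken 24 h after dosing primary human umbilical vein endothelial cells.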

[2] = BSK_3C_VCAM1: BioMAP Diversity Plus: 3C Assay for Vascular cell adhesion molecule 1 (VCAM1) Biomarker Activity (AID 2282999); conditions: BioMAP 3C HUVEC, VCAM1 ELISA, cytokine-stimulated; actives raise or lower the signal
Procedure, shortened: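 Endothelial cells from human umbilical vein are treated with test chemical. At 24 h, VCAM-1 is measured by ELISA, and responses in either direction are fitted relative to DMSO.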

[3] = BSK_4H_Eotaxin3: BioMAP Diversity Plus: 4H Assay for Eotaxin 3 Biomarker Activity (AID 2283000); conditions: primary human endothelial cells (HUVEC); actives raise or lower the signal;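 also: CCL26 protein level quantified by ELISA in parallel with SRB cytotoxicity check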
Procedure, shortened: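 Endothelial primary cells (human umbilical vein) exposed to compound for 24 h. ELISA detection of Eotaxin-3.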

[4] = read-out: Intercellular Adhesion Molecule 1 (ICAM1), ICAM1 (gene 3383); experiment: BSK_3C_ICAM1: BioMAP Diversity Plus: 3C Assay for Intercellular Adhesion Molecule 1 (ICAM1) Biomarker Activity (AID 2283003); conditions: primary human endothelial cells (HUVEC); actives raise or lower the signal
Procedure, shortened: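 HUVEC primary cells stimulated under 3C conditions; ICAM1 measured by ELISA 24 h after compound dosing. Curves fitted bidirectionally against the DMSO baseline. Overt cytotoxicity checked by SRB staining of parallel cultures.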

[5] = BSK_3C_Proliferation: Cell Proliferation Assessment in the BioMAP Diversity Plus: 3C Assay (AID 2283006); conditions: primary human endothelial cells (HUVEC)
Procedure, shortened: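 Subconfluent HUVEC (3C system) cultured with chemical; relative cell number read at 48 h by sulforhodamine B total-protein staining (0.1% SRB after 10% TCA fixation, 560 nm). Bidirectional fit relative to DMSO.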

[6] = read-out: E-selectin (Homo sapiens) (UniProt P16581); experiment: BSK_3C_Eselectin: BioMAP Diversity Plus: 3C Assay for Eselectin Biomarker Activity (AID 2283015); conditions: primary human endothelial cells (HUVEC); actives raise or lower the signal
Procedure, shortened: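 Human vascular endothelium from umbilical vein is exposed to test chemicals for 24 h. E-selectin levels are read by ELISA and compared with DMSO controls.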

[7] = read-out: Interleukin-1 alpha (IL1a), IL1A (gene 3552); experiment: BSK_BE3C_IL1a: BioMAP Diversity Plus: BE3C Assay for Interleukin-1 alpha (IL1a) Biomarker Activity (AID 2283016); conditions: primary human bronchial epithelial cells; actives raise or lower the signal
Procedure, shortened: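 Human primary bronchial epithelial cells, 24 h chemical exposure; IL-1a quantified by ELISA, fitted bidirectionally against DMSO. Cytotoxicity assessed in parallel by SRB total-protein staining at the time of measurement.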

[8] = read-out: Monocyte Chemoattractant Protein-1 (MCP1), CCL2 (gene 6347); experiment: BSK_3C_MCP1: BioMAP Diversity Plus: 3C Assay for Monocyte Chemoattractant Protein-1 (MCP1) Biomarker Activity (AID 2283017); conditions: primary human endothelial cells (HUVEC); actives raise or lower the signal
Procedure, shortened: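 Endothelial cells from human umbilical vein are dosed with chemical, cultured 24 h, then assayed for MCP-1 by ELISA; both increases and decreases are modelled against DMSO controls.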

[9] = read-out: Human Leukocyte Antigen - DR isotype (HLADR), HLA-DRA (gene 3122); experiment: BSK_3C_HLADR: BioMAP Diversity Plus: 3C Assay for Human Leukocyte Antigen - DR isotype (HLADR) Biomarker Activity (AID 2283019); conditions: primary human endothelial cells (HUVEC); actives raise or lower the signal;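 also: ELISA of cell-surface HLA-DR on HUVEC 24 h after dosing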
Procedure, shortened: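 Endothelial cells from human umbilical vein are treated with test chemical; after 24 h, HLA-DR levels are measured by ELISA. Data are fitted in both directions using DMSO as the baseline.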

[10] = read-out: Interleukin-8 (IL8), CXCL8 (gene 3576); experiment: BSK_3C_IL8: BioMAP Diversity Plus: 3C Assay for Interleukin-8 (IL8) Biomarker Activity (AID 2283020); conditions: primary human endothelial cells (HUVEC); actives raise or lower the signal
Procedure, shortened: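 Primary human umbilical vein endothelial cells were dosed for 24 h. IL-8 was quantified by ELISA and fitted bidirectionally against DMSO. Cytotoxicity was assessed in parallel cultures by SRB staining at 560 nm.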

[11] = read-out: Monokine induced gamma interferon (MIG), CXCL9 (gene 4283); experiment: BSK_3C_MIG: BioMAP Diversity Plus: 3C Assay for Monokine induced gamma interferon (MIG) Biomarker Activity (AID 2283021); conditions: primary human endothelial cells (HUVEC); actives raise or lower the signal
Procedure, shortened: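 HUVEC primary endothelial cultures dosed with chemical; MIG quantified by ELISA at 24 h. Data fitted bidirectionally against DMSO control, with parallel SRB total-protein staining for cytotoxicity.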

[12] = BSK_3C_SRB: Viability Assessment in the BioMAP Diversity Plus: 3C Assay (AID 2283023); conditions: primary human endothelial cells (HUVEC);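 also: fitted both ways against DMSO so a hit may be signal rise or drop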
Procedure, shortened: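 Cells were dosed with chemical, cultured 24 h, fixed with 10% TCA, stained with 0.1% SRB and read at 560 nm. Human umbilical vein endothelium was used; DMSO served as negative control and baseline.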

[13] = read-out: Matrix Metallopeptidase 1 (MMP1), MMP1 (gene 4312); experiment: BSK_BE3C_MMP1: BioMAP Diversity Plus: BE3C Assay for Matrix Metallopeptidase 1 (MMP1) Biomarker Activity (AID 2283024); conditions: primary human bronchial epithelial cells; actives raise or lower the signal
Procedure, shortened: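 Human primary bronchial epithelial cells (BE3C system) dosed for 24 h; MMP-1 quantified by ELISA. Bidirectional fit against DMSO; cytotoxicity tracked in parallel cultures by SRB total-protein staining.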

[14] = read-out: Pselectin, SELP (gene 6403); experiment: BSK_4H_Pselectin: BioMAP Diversity Plus: 4H Assay for Pselectin Biomarker Activity (AID 2283026); conditions: primary human endothelial cells (HUVEC); actives raise or lower the signal
Procedure, shortened: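 Primary human umbilical vein endothelial cells were treated 24 h, and cell-surface P-selectin was then quantified by ELISA. Bidirectional fit versus DMSO; cytotoxicity checked in parallel cultures by SRB total-protein staining.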

[15] = BSK_4H_SRB: Viability Assessment in the BioMAP Diversity Plus: 4H Assay (AID 2283027); conditions: primary human endothelial cells (HUVEC)
Procedure, shortened: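 Absorbance at 560 nm of SRB-stained total protein served as the viability read-out in confluent primary human umbilical vein endothelium 24 h after chemical treatment. Curves were fitted bidirectionally against DMSO as negative control.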

[16] = read-out: Urokinase-type plasminogen activator receptor (uPAR), PLAUR (gene 5329); experiment: BSK_4H_uPAR: BioMAP Diversity Plus: 4H Assay for Urokinase-type plasminogen activator receptor (uPAR) Biomarker Activity (AID 2283030); conditions: primary human endothelial cells (HUVEC); actives raise or lower the signal
Procedure, shortened: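 Chemicals are dosed onto human vascular endothelial primary cells (umbilical vein). After 24 h, uPAR is read by ELISA. Gain or loss of signal is fitted relative to DMSO.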

[17] = read-out: Vascular endothelial growth factor receptor 2 (Homo sapiens) (UniProt P35968); experiment: BSK_4H_VEGFRII: BioMAP Diversity Plus: 4H Assay for Vascular endothelial growth factor receptor 2 (VEGFR2) Biomarker Activity (AID 2283031); conditions: primary human endothelial cells (HUVEC); actives raise or lower the signal;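 as to AC50: cell-surface VEGFR2 protein level quantified by ELISA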
Procedure, shortened: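 VEGFRII levels on human vascular endothelial primary cells were determined by ELISA at 24 hours post-dosing, with gain- or loss-of-signal fitted against DMSO controls.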

[18] = read-out: Human Leukocyte Antigen - DR isotype (HLADR), HLA-DRA (gene 3122); experiment: BSK_BE3C_HLADR: BioMAP Diversity Plus: BE3C Assay for Human Leukocyte Antigen - DR isotype (HLADR) Biomarker Activity (AID 2283032); conditions: primary human bronchial epithelial cells; actives raise or lower the signal
Procedure, shortened: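 Human primary bronchial epithelial cells (BE3C system) exposed to compound for 24 hours; cell-surface HLA-DR measured by ELISA, fitted bidirectionally relative to DMSO. Total protein by SRB in parallel cultures tracked cytotoxicity.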

[19] = read-out: Vascular cell adhesion molecule 1 (VCAM1), VCAM1 (gene 7412); experiment: BSK_4H_VCAM1: BioMAP Diversity Plus: 4H Assay for Vascular cell adhesion molecule 1 (VCAM1) Biomarker Activity (AID 2283033); conditions: primary human endothelial cells (HUVEC); actives raise or lower the signal
Procedure, shortened: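 Primary human umbilical vein endothelial cells, 4H stimulation system, treated for 24 h; cell-surface VCAM-1 quantified by ELISA. Bidirectional fitting against DMSO; cytotoxicity tracked by SRB total-protein staining in parallel cultures.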

[20] = read-out: Interferon-gamma inducible Protein 10 (IP10), CXCL10 (gene 3627); experiment: BSK_BE3C_IP10: BioMAP Diversity Plus: BE3C Assay for Interferon-gamma inducible Protein 10 (IP10) Biomarker Activity (AID 2283034); conditions: primary human bronchial epithelial cells; actives raise or lower the signal
Procedure, shortened: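 Primary human bronchial epithelial cells, with IP-10 measured by ELISA 24 hours after chemical dosing. Bidirectional fit against DMSO; cytotoxicity checked by SRB total protein staining in parallel cultures.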

[21] = read-out: Monokine induced gamma interferon (MIG), CXCL9 (gene 4283); experiment: BSK_BE3C_MIG: BioMAP Diversity Plus: BE3C Assay for Monokine induced gamma interferon (MIG) Biomarker Activity (AID 2283035); conditions: primary human bronchial epithelial cells; actives raise or lower the signal;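 also: MIG protein measured by ELISA in BE3C cultures after 24 h of dosing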
Procedure, shortened: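 MIG level was determined by ELISA after 24 h chemical treatment of primary human bronchial epithelial cells. Values were fitted bidirectionally with DMSO as the negative control and activity baseline.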

[22] = read-out: Plasminogen activator inhibitor-1 (PAI1), SERPINE1 (gene 5054); experiment: BSK_BE3C_PAI1: BioMAP Diversity Plus: BE3C Assay for Plasminogen activator inhibitor-1 (PAI1) Biomarker Activity (AID 2283037); conditions: primary human bronchial epithelial cells; actives raise or lower the signal
Procedure, shortened: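 Primary human bronchial epithelial cells (BE3C system) exposed 24 h; PAI-1 quantified by ELISA. Parallel sulforhodamine B staining of total protein flags cytotoxicity. Bidirectional fit versus DMSO.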

[23] = read-out: urokinase plasminogen activator (uPA), PLAU (gene 5328); experiment: BSK_BE3C_uPA: BioMAP Diversity Plus: BE3C Assay for urokinase plasminogen activator (uPA) Biomarker Activity (AID 2283038); conditions: primary human bronchial epithelial cells; actives raise or lower the signal;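 also: uPA protein level quantified by ELISA in cell cultures; uPA read one day after compound addition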
Procedure, shortened: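 Measured by ELISA: uPA from human primary bronchial epithelial cells 24 h after chemical treatment. Values derive from bidirectional curve fitting with DMSO serving as negative control. Total protein by SRB staining in parallel wells flagged overt cytotoxicity.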

[24] = read-out: Urokinase-type plasminogen activator receptor (uPAR), PLAUR (gene 5329); experiment: BSK_BE3C_uPAR: BioMAP Diversity Plus: BE3C Assay for Urokinase-type plasminogen activator receptor (uPAR) Biomarker Activity (AID 2283039); conditions: primary human bronchial epithelial cells; actives raise or lower the signal;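 also: uPAR protein level measured by ELISA on the cells; cells exposed to compound for one day before measurement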
Procedure, shortened: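 Primary human bronchial epithelial cells dosed for 24 h; uPAR quantified by ELISA with bidirectional fitting against DMSO. Overt cytotoxicity assessed in parallel cultures by SRB total-protein staining (0.1% SRB, 560 nm).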

[25] = read-out: Interleukin-6 (IL6), IL6 (gene 3569); experiment: BSK_CASM3C_IL6: BioMAP Diversity Plus: CASM3C Assay for Interleukin-6 (IL6) Biomarker Activity for (AID 2283040); conditions: primary human coronary artery smooth muscle cells; actives raise or lower the signal
[26] = read-out: Tissue plasminogen activator (tPA), PLAT (gene 5327); experiment: BSK_BE3C_tPA: BioMAP Diversity Plus: BE3C Assay for Tissue plasminogen activator (tPA) Biomarker Activity (AID 2283041); conditions: primary human bronchial epithelial cells; actives raise or lower the signal;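 also: tPA level quantified by ELISA one day after compound addition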
Procedure, shortened: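 Primary human bronchial epithelial cells in the BE3C system, exposed to compound for 24 h. tPA was quantified by ELISA; DMSO served as baseline, with gain or loss of signal fitted. Cytotoxicity checked in parallel cultures by SRB total-protein staining.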

[27] = read-out: Interleukin-8 (IL8), CXCL8 (gene 3576); experiment: BSK_CASM3C_IL8: BioMAP Diversity Plus: CASM3C Assay for Interleukin-8 (IL8) Biomarker Activity (AID 2283042); conditions: primary human coronary artery smooth muscle cells; actives raise or lower the signal;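 also: IL-8 protein level quantified by ELISA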
[28] = read-out: Human Leukocyte Antigen - DR isotype (HLADR), HLA-DRA (gene 3122); experiment: BSK_CASM3C_HLADR: BioMAP Diversity Plus: CASM3C Assay for Human Leukocyte Antigen - DR isotype (HLADR) Biomarker Activity (AID 2283043); conditions: primary human coronary artery smooth muscle cells; actives raise or lower the signal;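 also: cell-surface HLA-DR protein level quantified by ELISA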

Measured: AC50

Sequence of E-selectin (Homo sapiens) (P16581 whole entry, looked up): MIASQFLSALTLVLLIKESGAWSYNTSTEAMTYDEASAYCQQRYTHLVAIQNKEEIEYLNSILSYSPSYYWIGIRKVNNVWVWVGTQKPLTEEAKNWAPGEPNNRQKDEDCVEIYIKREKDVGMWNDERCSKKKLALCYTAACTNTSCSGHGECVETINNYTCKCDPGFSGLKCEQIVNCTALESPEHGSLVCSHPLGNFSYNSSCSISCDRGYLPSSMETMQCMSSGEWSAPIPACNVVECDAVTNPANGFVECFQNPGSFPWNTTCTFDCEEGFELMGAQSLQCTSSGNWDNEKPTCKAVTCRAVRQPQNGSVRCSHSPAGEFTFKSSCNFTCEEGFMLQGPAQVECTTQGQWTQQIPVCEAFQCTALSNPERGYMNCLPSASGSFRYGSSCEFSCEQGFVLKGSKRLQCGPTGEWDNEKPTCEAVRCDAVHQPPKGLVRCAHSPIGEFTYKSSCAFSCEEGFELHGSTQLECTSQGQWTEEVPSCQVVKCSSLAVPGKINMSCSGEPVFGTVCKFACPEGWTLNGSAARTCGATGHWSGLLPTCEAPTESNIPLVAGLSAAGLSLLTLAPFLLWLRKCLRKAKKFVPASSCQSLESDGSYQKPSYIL

CCCC[N+](CCCC)(CCCC)CCCC
active: [13] 3.97 µM | [17] 2.14 µM
inactive: [1] | [2] | [3] | [4] | [5] | [6] | [7] | [8] | [9] | [10] | [11] | [12] | [13] | [14] | [15] | [16] | [17] | [18] | [19] | [20] | [21] | [22] | [23] | [24] | [25] | [26] | [27] | [28]
